Data as given in publication PMC7862700, “An all-to-all approach to the identification of sequence-specific readers for epigenetic DNA modifications on cytosine”.

Columns and labels:
Test in all cases: DAPPL (digital affinity profiling via proximity ligation, sequencing); 10 mM Tris-HCl pH 7.5, 50 mM NaCl, 1 mM DTT, 4% glycerol, room temperature, 30 min; GST-TFs on glutathione beads, 16-mer random dsDNA library, 0.1% formaldehyde crosslink after washing; high values mean tight binding
[1] = biological target: T1, FEV (Homo sapiens, UniProt Q99581 1-238); details: protein: recombinant; tags: N-terminal GST; dsDNA, one strand shown
T1 sequence: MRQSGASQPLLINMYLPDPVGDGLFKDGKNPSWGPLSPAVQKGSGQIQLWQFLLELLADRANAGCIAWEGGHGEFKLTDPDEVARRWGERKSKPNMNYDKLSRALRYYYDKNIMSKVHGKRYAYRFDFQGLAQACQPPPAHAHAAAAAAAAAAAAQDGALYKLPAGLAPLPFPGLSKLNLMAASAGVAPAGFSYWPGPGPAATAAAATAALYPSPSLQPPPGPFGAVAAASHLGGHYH
Method in brief: (§1)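 Binding signal is given per hexamer as its read frequency for a factor divided by its frequency in the tag-only sample. GST-fused human transcription factors were expressed in yeast, captured on glutathione beads, barcoded with DNA and pooled with that sample, then incubated with 200 nmole of a 16-mer random double-stranded DNA library in Tris/NaCl/DTT/glycerol buffer for 30 min at room temperature. The pools were then washed, crosslinked, proximity-ligated, amplified by PCR and sequenced on an Illumina NextSeq500.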

[2] = biological target: ETV5 (Homo sapiens, UniProt P41161 1-510); details: protein: recombinant; tags: N-terminal GST; dsDNA, one strand shown
Method in brief: as §1

[3] = biological target: HSF1 (Homo sapiens, UniProt Q00613 1-529); details: protein: recombinant; tags: N-terminal GST; chain copies: 3; dsDNA, one strand shown
Method in brief: as §1

[4] = biological target: T2, SPIC (Homo sapiens, UniProt Q8N5J4 1-248); details: protein: recombinant; tags: N-terminal GST; dsDNA, one strand shown
T2 sequence: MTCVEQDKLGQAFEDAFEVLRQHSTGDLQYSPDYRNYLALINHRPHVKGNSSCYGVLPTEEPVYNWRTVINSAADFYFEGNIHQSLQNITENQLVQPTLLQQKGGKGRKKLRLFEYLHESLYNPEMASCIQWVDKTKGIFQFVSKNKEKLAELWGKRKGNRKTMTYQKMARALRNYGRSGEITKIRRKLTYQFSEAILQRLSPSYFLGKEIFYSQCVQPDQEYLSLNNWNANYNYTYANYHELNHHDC
Method in brief: as §1

[5] = biological target: ELF4 (Homo sapiens, UniProt Q99607 1-663); details: protein: recombinant; tags: N-terminal GST; dsDNA, one strand shown
Method in brief: as §1

[6] = biological target: T3, ELK4 (Homo sapiens, UniProt P28324-2 1-405); details: protein: recombinant; tags: N-terminal GST; dsDNA, one strand shown
T3 sequence: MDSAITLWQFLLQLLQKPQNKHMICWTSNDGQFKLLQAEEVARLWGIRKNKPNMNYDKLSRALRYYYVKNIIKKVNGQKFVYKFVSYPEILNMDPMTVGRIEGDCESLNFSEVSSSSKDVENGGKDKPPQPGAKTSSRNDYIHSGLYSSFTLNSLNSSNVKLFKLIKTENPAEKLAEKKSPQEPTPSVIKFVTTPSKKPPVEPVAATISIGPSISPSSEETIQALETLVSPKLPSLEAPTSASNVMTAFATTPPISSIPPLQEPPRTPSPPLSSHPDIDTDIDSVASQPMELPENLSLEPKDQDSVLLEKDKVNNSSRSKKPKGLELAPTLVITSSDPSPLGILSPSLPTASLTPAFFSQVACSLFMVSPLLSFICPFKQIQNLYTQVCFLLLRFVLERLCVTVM
Method in brief: as §1

[7] = biological target: T4, ETV2 (Homo sapiens, UniProt O00321 1-342); details: protein: recombinant; tags: N-terminal GST; dsDNA, one strand shown
T4 sequence: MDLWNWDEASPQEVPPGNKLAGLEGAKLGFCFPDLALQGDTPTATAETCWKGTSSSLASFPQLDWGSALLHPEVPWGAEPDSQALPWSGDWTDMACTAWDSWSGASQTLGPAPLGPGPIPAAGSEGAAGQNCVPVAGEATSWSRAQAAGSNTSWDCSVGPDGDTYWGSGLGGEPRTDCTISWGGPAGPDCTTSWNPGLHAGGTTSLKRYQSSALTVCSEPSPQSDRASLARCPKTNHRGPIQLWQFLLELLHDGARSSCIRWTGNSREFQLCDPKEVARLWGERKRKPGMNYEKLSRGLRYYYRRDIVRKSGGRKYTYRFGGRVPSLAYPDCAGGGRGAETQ
Method in brief: as §1

[8] = biological target: T5, ELF3 (Homo sapiens, UniProt P78545 1-371); details: protein: recombinant; tags: N-terminal GST; dsDNA, one strand shown
T5 sequence: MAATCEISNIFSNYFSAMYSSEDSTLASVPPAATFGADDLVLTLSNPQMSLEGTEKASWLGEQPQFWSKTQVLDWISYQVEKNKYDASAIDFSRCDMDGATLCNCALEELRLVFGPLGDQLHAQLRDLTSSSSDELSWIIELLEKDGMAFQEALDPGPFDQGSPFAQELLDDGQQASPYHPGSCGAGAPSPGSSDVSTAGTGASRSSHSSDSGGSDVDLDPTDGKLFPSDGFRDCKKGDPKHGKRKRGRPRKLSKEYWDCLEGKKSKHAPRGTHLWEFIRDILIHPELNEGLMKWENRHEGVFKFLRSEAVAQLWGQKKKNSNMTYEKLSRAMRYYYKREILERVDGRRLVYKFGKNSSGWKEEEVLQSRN
Method in brief: as §1

[9] = biological target: CRX (Homo sapiens, UniProt O43186 1-299); details: protein: recombinant; tags: N-terminal GST; dsDNA, one strand shown
Method in brief: as §1

Sequence of CRX (O43186 whole entry): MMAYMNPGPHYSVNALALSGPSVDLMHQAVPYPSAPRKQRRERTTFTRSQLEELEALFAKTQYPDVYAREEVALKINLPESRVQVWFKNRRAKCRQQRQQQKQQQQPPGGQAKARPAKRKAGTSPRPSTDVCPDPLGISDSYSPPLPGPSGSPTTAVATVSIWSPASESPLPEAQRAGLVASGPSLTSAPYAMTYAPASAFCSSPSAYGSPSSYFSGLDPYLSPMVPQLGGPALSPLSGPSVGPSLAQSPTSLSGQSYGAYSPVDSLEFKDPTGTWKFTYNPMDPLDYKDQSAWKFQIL
Sequence of ELF4 (Q99607 whole entry): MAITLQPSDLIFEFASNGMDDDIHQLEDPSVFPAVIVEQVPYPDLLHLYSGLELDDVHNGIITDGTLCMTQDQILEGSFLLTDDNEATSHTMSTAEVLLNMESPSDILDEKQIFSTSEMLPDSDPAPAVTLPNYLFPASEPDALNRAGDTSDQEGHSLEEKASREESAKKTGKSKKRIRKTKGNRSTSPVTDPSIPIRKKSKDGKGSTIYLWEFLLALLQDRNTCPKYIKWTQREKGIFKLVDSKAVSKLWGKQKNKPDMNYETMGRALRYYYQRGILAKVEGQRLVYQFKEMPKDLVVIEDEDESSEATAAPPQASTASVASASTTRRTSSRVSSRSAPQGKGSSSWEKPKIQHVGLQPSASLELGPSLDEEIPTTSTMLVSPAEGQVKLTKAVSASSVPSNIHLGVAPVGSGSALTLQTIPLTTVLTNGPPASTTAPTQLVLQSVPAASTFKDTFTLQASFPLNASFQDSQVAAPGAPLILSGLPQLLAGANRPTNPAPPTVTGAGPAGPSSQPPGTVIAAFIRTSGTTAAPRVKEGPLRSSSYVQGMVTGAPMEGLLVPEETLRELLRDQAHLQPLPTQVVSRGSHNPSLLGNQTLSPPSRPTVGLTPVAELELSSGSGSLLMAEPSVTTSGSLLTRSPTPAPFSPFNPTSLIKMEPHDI
Sequence of HSF1 (Q00613 whole entry): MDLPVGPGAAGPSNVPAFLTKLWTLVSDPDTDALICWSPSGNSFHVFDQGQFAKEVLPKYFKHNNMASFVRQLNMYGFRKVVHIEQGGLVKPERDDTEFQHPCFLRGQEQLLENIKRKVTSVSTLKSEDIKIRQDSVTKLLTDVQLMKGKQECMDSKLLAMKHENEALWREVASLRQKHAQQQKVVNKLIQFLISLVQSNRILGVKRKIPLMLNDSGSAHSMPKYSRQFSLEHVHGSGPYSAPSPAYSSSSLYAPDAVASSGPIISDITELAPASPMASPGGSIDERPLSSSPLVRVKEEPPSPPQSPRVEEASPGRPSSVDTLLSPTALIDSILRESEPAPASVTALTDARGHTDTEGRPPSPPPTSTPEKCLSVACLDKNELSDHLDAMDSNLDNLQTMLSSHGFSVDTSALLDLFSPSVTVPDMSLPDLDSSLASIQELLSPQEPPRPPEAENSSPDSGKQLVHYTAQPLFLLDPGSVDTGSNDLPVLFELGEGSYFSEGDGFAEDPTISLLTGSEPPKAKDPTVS
Sequence of ETV5 (P41161 whole entry): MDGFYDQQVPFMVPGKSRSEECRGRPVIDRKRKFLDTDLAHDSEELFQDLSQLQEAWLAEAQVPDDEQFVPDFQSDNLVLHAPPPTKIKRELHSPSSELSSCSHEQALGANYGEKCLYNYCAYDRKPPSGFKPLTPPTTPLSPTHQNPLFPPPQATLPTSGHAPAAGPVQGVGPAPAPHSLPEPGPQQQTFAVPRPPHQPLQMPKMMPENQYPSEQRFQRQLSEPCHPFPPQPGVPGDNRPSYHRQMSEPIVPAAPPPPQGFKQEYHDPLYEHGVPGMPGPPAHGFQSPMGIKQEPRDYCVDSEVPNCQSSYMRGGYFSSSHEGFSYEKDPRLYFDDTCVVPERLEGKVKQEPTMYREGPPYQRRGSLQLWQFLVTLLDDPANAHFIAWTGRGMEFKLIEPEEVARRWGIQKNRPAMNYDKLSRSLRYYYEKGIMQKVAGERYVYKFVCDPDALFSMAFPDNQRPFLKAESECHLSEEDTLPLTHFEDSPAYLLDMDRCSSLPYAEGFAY

CCTCTA
binding signal [1]: 1.4 fold enrichment (6-mer frequency, TF over GST control) | binding signal [2]: 1.27 fold enrichment (6-mer frequency, TF over GST control) | binding signal [3]: 1.38 fold enrichment (6-mer frequency, TF over GST control) | binding signal [4]: 1.37 fold enrichment (6-mer frequency, TF over GST control) | binding signal [5]: 1.35 fold enrichment (6-mer frequency, TF over GST control) | binding signal [6]: 1.24 fold enrichment (6-mer frequency, TF over GST control) | binding signal [7]: 1.37 fold enrichment (6-mer frequency, TF over GST control) | binding signal [8]: 1.43 fold enrichment (6-mer frequency, TF over GST control) | binding signal [9]: 1.45 fold enrichment (6-mer frequency, TF over GST control)
